Test results published in PubChem BioAssay (NCATS).
Active and inactive are the calls of the source. The call rests on the fitted dose curve.

Legend:
Test in all cases: Confirmatory Screen for Target Class Profiling of Small Molecule Inhibitors of Methyltransferases (AID 1745852); on activity change, negative = inhibition: on the % scale 0 is the no-effect control and ±100 the full control effect
[1] = target: Catechol O-methyltransferase (Homo sapiens) (UniProt P21964); details: MTase-Glo luminescence, SAH detection, recombinant enzyme; measured here: COMT max response; stronger effect = lower value
[2] = target: Guanidinoacetate N-methyltransferase (Homo sapiens) (UniProt Q14353); details: MTase-Glo luminescence, SAH detection, recombinant enzyme; activity change, negative = inhibition: at 57.3 µM (top of the series) unless noted; series mostly up to 57.3 µM
[3] = target: Nicotinamide N-methyltransferase (Homo sapiens) (UniProt P40261); details: MTase-Glo luminescence, SAH detection, recombinant enzyme; measured here: NNMT max response; stronger effect = lower value
[4] = target: Phenylethanolamine N-methyltransferase (Homo sapiens) (UniProt P11086); details: MTase-Glo luminescence, SAH detection, recombinant enzyme; measured here: PNMT max response; stronger effect = lower value
Potency means the concentration at half of the fitted maximal effect.

Chain of Nicotinamide N-methyltransferase (Homo sapiens) (P40261 whole entry, looked up): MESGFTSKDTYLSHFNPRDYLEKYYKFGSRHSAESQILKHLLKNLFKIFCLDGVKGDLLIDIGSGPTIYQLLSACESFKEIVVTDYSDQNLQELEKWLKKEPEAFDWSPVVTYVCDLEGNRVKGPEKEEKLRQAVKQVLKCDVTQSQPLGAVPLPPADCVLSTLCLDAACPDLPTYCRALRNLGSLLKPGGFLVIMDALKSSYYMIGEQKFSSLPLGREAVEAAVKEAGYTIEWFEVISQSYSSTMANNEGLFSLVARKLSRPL
Chain of Phenylethanolamine N-methyltransferase (Homo sapiens) (P11086 whole entry, looked up): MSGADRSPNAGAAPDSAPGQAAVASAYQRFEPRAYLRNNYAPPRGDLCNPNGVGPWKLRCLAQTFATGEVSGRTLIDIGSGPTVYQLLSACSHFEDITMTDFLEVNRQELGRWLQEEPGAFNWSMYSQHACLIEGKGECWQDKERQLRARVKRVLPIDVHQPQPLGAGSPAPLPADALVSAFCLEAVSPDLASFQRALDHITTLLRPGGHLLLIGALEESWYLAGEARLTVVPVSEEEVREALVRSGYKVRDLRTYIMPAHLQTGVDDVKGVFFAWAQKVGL
Chain of Catechol O-methyltransferase (Homo sapiens) (P21964 whole entry, looked up): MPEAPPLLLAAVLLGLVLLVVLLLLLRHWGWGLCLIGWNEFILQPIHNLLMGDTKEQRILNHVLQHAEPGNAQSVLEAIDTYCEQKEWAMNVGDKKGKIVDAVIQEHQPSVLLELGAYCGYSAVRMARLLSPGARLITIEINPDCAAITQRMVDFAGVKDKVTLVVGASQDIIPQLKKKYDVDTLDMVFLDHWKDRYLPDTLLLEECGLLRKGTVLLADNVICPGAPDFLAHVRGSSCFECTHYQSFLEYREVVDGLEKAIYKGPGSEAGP

| Compound | activity [1] | Potency [2] | activity [3] | activity [4] | activity change, negative = inhibition [2] |
| --- | --- | --- | --- | --- | --- |
| COc1ccc(-c2nc3ccncc3[nH]2)cc1 | -92.6% | 12.4 µM (active) | -106% | -86.1% |  |
| Cc1ccc(Cn2c(=O)c3ccccc3n3c(CCC(=O)NCCCN4CCN(C)CC4)nnc23)cc1 | -2.75% |  | -12.5% | 3.42% | -1.36% |
| COc1ccc2c(c1)C(CN1CCN(c3ccc4oc(C(=O)O)cc4c3Cl)CC1)=CC(C)(C)CO2 | -4.38% |  | -9.6% | 3.5% | 0.273% |
| CN(C)CC1(O)CCC2(CCN(C(=O)c3cccn3C)CC2)CC1 | 7.38% |  | 3.1% | 9.04% | 3.21% |
| CCN(CC)CCNC(=O)CCc1nnc2n(Cc3ccc(C)cc3)c(=O)c3ccccc3n12 | -5.02% |  | -14.5% | 0.867% | -3.03% |
| CCCC1c2cccn2CCN1C(=O)Nc1ccc(C)cc1Cl (stereo not given) | 0.596% | inactive | -6.98% | -0.613% |  |
| COc1cccc(NC(=O)Cn2c(=O)oc3cc(S(=O)(=O)N4CC(C)CC(C)C4)ccc32)c1 (stereo not given) | 3.17% |  | -1.21% | -70.5% | 0% |
| CN(Cc1ccccc1)C1(C(=O)NC2CCC(O)CC2)Cc2ccccc2C1 (stereo not given) | 2.67% |  | 7.08% | 6.38% | 3.98% |
| CC1CCCCN1CCCNC(=O)Cn1ccc2cc(S(=O)(=O)N3CCCCC3)ccc21 (stereo not given) | 1.36% |  | 0.0396% | -0.622% | 0% |
| O=C1c2ccccc2C(=O)c2cc(S(=O)(=O)N(CCO)CCO)ccc21 | -23% |  | -1.51% | -73.8% | 2.27% |
| CCCC1c2cccn2CCN1C(=O)Nc1cccc(C(F)(F)F)c1 (stereo not given) | -5.53% |  | -7.32% | -5.65% | -0.7% |
| Cc1nccn1CCC1CCN(c2nccc(-c3ccccn3)n2)CC1 | 9.05% |  | 5.85% | 7.66% | 8.46% |
| O=C(CCC[C@@H]1[C@H]2CCCN3CCC[C@@H](CN1Cc1ccccc1)[C@@H]23)Nc1cccnc1 | -3.16% |  | -11.8% | -2.62% | -5.99% |
| O=C(O)c1ccc2c(c1)C1C=CCC1C(c1cccc(F)c1)N2 (stereo not given) | -2.11% |  | 0.825% | -2.83% | 2.71% |
| COc1ccccc1CNC(=O)C1(C)Cn2c(cc3ccccc32)C(=O)N1Cc1ccc(OC)c(OC)c1 (stereo not given) | 0% |  | -60.4% | -1.32% | 0% |
| COc1ccccc1N1CCN(S(=O)(=O)c2cccc3c2C(=O)c2ccccc2C3=O)CC1 | -3.23% |  | -1.31% | -8.85% | 2.86% |
| CC1CC(C)CN(S(=O)(=O)c2ccc3c(c2)oc(=O)n3CC(=O)Nc2ccc(Cl)cc2)C1 (stereo not given) | -4.03% |  | -8.67% | -61.6% | -1.24% |
| Cc1nn(C(=O)CCC(=O)N2CCC(Cc3nncn3CC3CC3)CC2)c2ccccc12 | 6.63% |  | -59.9% | 7.75% | 3.09% |
| COc1ccc(NC(=O)CCc2ccnc(N3CCCC3)c2)c(OC)c1 | -5.64% |  | -4.13% | -2.38% | -3.43% |
| COc1cc2nc(N3CCCCC3)nc(NC3CCN(Cc4ccccc4)CC3)c2cc1OC | 11.8% | 0.968 µM (active) | -38.9% | 1.57% |  |

| Compound | activity [1] | Potency [2] | activity [3] | activity [4] | activity change, negative = inhibition [2] |
| --- | --- | --- | --- | --- | --- |
| O=C(Nc1ccc2ncnc(N3CCCCC3)c2c1)C1CCCCC1 | -75.6% | 19.2 µM (active) | -81.1% | -86.5% |  |
| Cc1cc(F)ccc1NS(=O)(=O)c1ccc2[nH]c3c(c2c1)CCCC3 | 0% |  | -33.2% | 0% | 0.252% |
| CC(=O)Nc1ccc2c(c1)C1C=CCC1C(c1ccccc1F)N2 (stereo not given) | -18.4% | 42.9 µM (active) | -12.1% | -27.7% |  |
| Cc1ccc(NC(=O)CSc2nnc3n(CC(C)C)c(=O)c4ccccc4n23)cc1 | 1.84% | inactive | -8.6% | -2.78% |  |
| Cc1ccc2c(c1)c(-n1cccc1)c1n2CC(C)(C(=O)NC2CCCCC2)N(Cc2ccccn2)C1=O (stereo not given) | 4.89% |  | -16.5% | 0% | 0.484% |
| COc1ccc(CCNC(=O)c2ccc3c(=O)[nH]c4c(C(=O)NC5CCCC5)sc(=S)n4c3c2)cc1OC | -35.3% | 24.1 µM (active) | -49.2% | -23% |  |
| COc1ncccc1-c1cc2c(ccn2CC2CCN([S+](C)(=O)[O-])CC2)c(N2CCOCC2)n1 | -8.55% |  | -94.7% | -10.8% | 1.38% |
| O=C(CCc1nnc2n(Cc3ccc(F)cc3)c(=O)c3ccccc3n12)N1CCC(N2CCCCC2)CC1 | 3.84% |  | -4.81% | 0% | 0% |
| Cc1noc(C)c1-c1cnc(Nc2ccncc2)c2c1CCO2 | 0.912% |  | -6.04% | 2.25% | 1.39% [at 85.7 µM] |
| CCOC(=O)c1cc2n(n1)CC(C)(C(=O)NCCC(C)C)N(c1ccccc1C)C2=O (stereo not given) | 2.78% | inactive | 3.85% | 1.34% |  |
| Cc1ccc([C@@H]2CN(c3cc(N4CCC(O)CC4)ncn3)C[C@H]2N(C)C)cc1 | -2.09% |  | -5.73% | -0.207% | -0.694% |
| CCCCN1C(=O)c2cc(C(=O)Nc3cc(C)cc(C)c3)nn2CC1(C)C(=O)NC1CCCC1 (stereo not given) | -1.58% |  | 1.44% | -4.22% | 0% |
| CC(C)Cn1c(=O)c2ccccc2n2c(CCC(=O)Nc3ccc(F)c(F)c3)nnc12 | -1.85% |  | -38.2% | -5.35% | 1.46% |
| Cc1cc(C)c(CNC(=O)c2cc(-c3cnn(C)c3C)cc3c2OCCN3C)c(=O)[nH]1 | -62.4% | 39.3 µM (active) | -51.4% | -75.2% |  |
| OC1(Cn2ccnc2)CCN(Cc2ccccc2Cn2cccn2)CC1 | 3.04% |  | 4.14% | 5.79% | 3.7% |
| COc1ccc(N2CCN(C(=O)c3cc(NC(C)=O)cc4nc(C)ccc34)CC2)cc1 | 1.89% |  | 4.7% | 7.32% | 4.56% |
| CCNc1ncc(CN2CCN(c3ccncc3)CC2)cn1 | 4.09% |  | -0.695% | 1.91% | 1.98% |
| FC(F)(F)c1ccnc(N2CC[C@H](c3nnc(-c4ccncc4)o3)C2)n1 | 2.16% |  | -59.3% | 3.21% | 0.304% [at 85.7 µM] |
| c1ccc(-c2[nH]nc3ncc(-c4cn[nH]c4)nc23)cc1 | -73.4% | 31.2 µM (active) | -59.9% | -83.4% |  |
| c1ccc(CNc2cc(-c3cc(N4CCCCC4)ncn3)c3cc[nH]c3n2)nc1 | -16.9% |  | -28.9% | -32% | -13.9% |

| Compound | activity [1] | Potency [2] | activity [3] | activity [4] | activity change, negative = inhibition [2] |
| --- | --- | --- | --- | --- | --- |
| Cc1ccc2c(c1)c(-n1cccc1)c1n2CC(C)(C(=O)NCCC(C)C)N(Cc2cccnc2)C1=O (stereo not given) | 4.4% |  | -51.8% | 0% | 0% |
| COc1cccc(Nc2ccnc(-c3nnc(C)n3C3CCCCC3)c2)c1 | 7.43% |  | -22.9% | 8.64% | 17.8% [at 85.7 µM] |
| CCN(CC)CCNC(=O)CCc1nnc2n(CCc3ccccc3)c(=O)c3ccccc3n12 | -2.93% |  | -10.6% | 3.34% | 1.05% |
| COc1ccnc(-c2nnc3ccc(Nc4cc(OC)c(OC)c(OC)c4)nn23)c1 | -13.7% |  | -18% | -25.6% | -8.44% [at 85.7 µM] |
| CCNc1nc2c(s1)C(c1cccc(F)c1)CC(=O)N2 (stereo not given) | -12.6% | 42.9 µM (active) | -25% | -19.2% |  |
| CC(CNC(=O)c1nnn2c1c(=O)[nH]c1cc(F)ccc12)c1ccccc1 (stereo not given) | -11.1% | 0.271 µM (active) | -18.2% | -15.8% |  |
| Cc1cc(C)c(NS(=O)(=O)c2ccc3c(c2)n(C)c(=O)n3C)c(C)c1 | 0.505% |  | -39.4% | 0.178% | 0% |
| COc1ccc(CC(=O)Nc2ccc3ncnc(N4CCCC4)c3c2)c(Cl)c1 | -2.51% |  | -30.7% | -8.25% | -0.581% |
| Cc1ccc(Cn2c(=O)c3ccccc3n3c(CCC(=O)NCCCN4CCC(C)CC4)nnc23)cc1 | 0% |  | -6.98% | 0% | 0% |
| COC1CCN(c2cc(-c3ccsc3)nc3c(C)noc23)CC1 | -4.15% |  | -17% | -10.4% | -0.422% [at 85.7 µM] |
| CN1CCC(N2CC[C@H](c3nc4ccccc4[nH]3)C2)CC1 | -6.53% |  | -26.5% | -6.23% | -8.47% [at 114 µM] |
| CCc1ccc(NS(=O)(=O)c2ccc3c(c2)n(C)c(=O)n3C)cc1 | 4.08% |  | -40.6% | -1.22% | 0% |
| O=C(NCc1ccc2c(c1)OCO2)c1sc(=S)n2c1[nH]c(=O)c1ccccc12 | -46.4% | 27.1 µM (active) | -20.7% | -48.8% |  |
| Cc1ccc(CN2C(=O)c3ccc(-c4ccco4)n3CC2(C)C(=O)NCc2ccc(Cl)cc2)cc1 (stereo not given) | 0% | inactive | -6.21% | 1.57% |  |
| COc1ccc(S(=O)(=O)N2CCC(n3c(=O)[nH]c4ccccc43)CC2)cc1 | -23.2% |  | -15.3% | -23.9% | -12% |
| O=C(CCc1nnc2n(Cc3ccc(Cl)cc3)c(=O)c3ccccc3n12)N1CCC(N2CCCCC2)CC1 | -4.51% |  | -21.6% | 0.847% | -0.992% |
| O=C(NCc1ccc2c(c1)OCO2)c1sc(=S)n2c1[nH]c(=O)c1cc(Cl)ccc12 | -44.1% | 30.4 µM (active) | -69.1% | -48.4% |  |
| C1=C(c2nc(-c3ccncc3)cc3c2ccn3Cc2cccnc2)CCOC1 | -19% |  | -8.71% | -24.5% | -9.57% [at 85.7 µM] |
| CC1CCCCN1CCNC(=O)Cn1ccc2cc(S(=O)(=O)N3CCCCC3)ccc21 (stereo not given) | 0.614% |  | -0.249% | -1.89% | 0% |
| O=C(NCCCN1CCc2ccccc2C1)C1CCc2ncc(-c3ccc(F)cc3)n2C1 (stereo not given) | -4.39% |  | 3.39% | -4.05% | -6.35% |
